Source: PubChem BioAssay
Only some compounds are listed: those with a hit (about 5.5% of all), similar ones and a draw of the others.
Chronic BCR inh – qHTS Assay to Find Inhibitors of Chronic Active B-Cell Receptor Signaling. ABC-DLBCL IkBa-CBG/CBR reporter, luminescence ratio, 4 h. Potency, µM (titrated, usually from 46.1 µM), actives largely listed as inhibitors. 340,000 tested, 0.05% active. AID 493014, 2011; active = well fitted inhibition curve with a large enough effect in the signal ratio, with a control signal flat, not every such curve was filed as active; inconclusive = small, poorly fitted or top-dose-only effect, or effect the other way, or a change in a side signal; the % refers to the signal ratio
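Doxycycline induced both beetle luciferases in TMD8 lymphoma cells; IKK-driven degradation limits the IkappaBalpha-fused green signal, while red luminescence normalises for cell number and nonspecific effects. Compounds tested up to 46 uM, 4 hrs.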
Mito fusion act – qHTS Assay for Small Molecule Inhibitors of Mitochondrial Division or Activators of Mitochondrial Fusion | 320,000 tested, 0.23% active | S. cerevisiae fusion-defective mutant growth rescue, CellTiterGlo 48 h | Potency, µM (doses to about 46.1 µM), actives largely listed as activators; note: nearly all actives have a fitted effect of over 45% in size
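Yeast fusion mutant, YPEG (non-fermentable carbon), compound, 48 h at 37C non-permissive; CellTiterGlo added, 10 min RT, luminescence read. Rescued growth = division inhibition.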
Integrin act MD – qHTS for Activators of Integrin-Mediated Alleviation for Muscular Dystrophy | AID 624291, 2012 | alpha7betagal myoblasts, beta-gal FDG fluorescence, 48 h | Potency, µM (highest dose often 38.3 µM), actives largely listed as activators | 350,000 tested, 0.064% active; note: nearly all actives have a fitted effect of over 60% in size
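alpha7betagal+/- myoblasts (passage 13, 250/well) treated 48 h at 37C with compounds at 1:260 dilution of DMSO stock. Lysed, then beta-galactosidase activity read as FDG fluorescence (ex 480/em 540) after 30 min, with pre-read for autofluorescence.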
VP16 counter – VP16 counterscreen qHTS for inhibitors of ROR gamma transcriptional activity; Drosophila S2 Gal4-VP16 UAS-luciferase, luminescence, 20 h; Potency, µM (highest dose often 53.6 µM), actives largely listed as inhibitors; 310,000 tested, 3.5% active; AID 2546, 2010;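 note: Gal4-VP16 expression switched on by copper sulfate through the metallothionein promoter; nearly all actives have a fitted effect of over 50% in size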
RORg inh – qHTS for inhibitors of ROR gamma transcriptional activity; Drosophila S2 Gal4-RORgamma UAS-luciferase reporter, 20 h; 310,000 tested, 5.4% active; Nuclear receptor ROR-gamma (Mus musculus), P51450; Potency, µM (top dose mostly 53.6 µM), most hits filed as inhibitors; note: nearly all actives have a fitted effect of over 60% in size
Target sequence (P51450 whole entry, looked up, the tested form may be a part): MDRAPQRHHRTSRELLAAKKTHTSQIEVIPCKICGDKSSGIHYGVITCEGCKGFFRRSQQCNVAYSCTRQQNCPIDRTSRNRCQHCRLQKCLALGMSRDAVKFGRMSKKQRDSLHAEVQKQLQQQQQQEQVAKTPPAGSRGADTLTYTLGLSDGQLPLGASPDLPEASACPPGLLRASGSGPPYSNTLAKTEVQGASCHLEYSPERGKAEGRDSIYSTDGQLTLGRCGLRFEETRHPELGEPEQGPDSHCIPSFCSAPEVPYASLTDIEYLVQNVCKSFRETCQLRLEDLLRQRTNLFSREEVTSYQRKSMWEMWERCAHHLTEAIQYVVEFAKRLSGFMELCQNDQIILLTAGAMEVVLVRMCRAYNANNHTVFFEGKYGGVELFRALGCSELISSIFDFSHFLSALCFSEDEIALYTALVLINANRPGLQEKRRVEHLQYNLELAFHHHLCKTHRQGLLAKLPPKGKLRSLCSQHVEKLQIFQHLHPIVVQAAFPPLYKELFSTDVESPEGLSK
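Drosophila S2 cells stably expressing Gal4-DBD/mouse RORγ fusion under metallothionein promoter plus UAS-luciferase; compound 1 h, then 700 uM CuSO4 induction for 20 h at ambient temperature; inhibition read as reduced luminescence.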
uPA surface inh – qHTS for Inhibitors of Cell Surface uPA Generation; cell surface uPA generation assay, qHTS; Potency, µM (highest dose often 38.3 µM), actives largely listed as inhibitors; 330,000 tested, 0.31% active; AID 540303, 2011; active = well fitted inhibition curve with a large enough effect; inconclusive = small, poorly fitted or top-dose-only effect; inactive = no such curve, though single readings can be large or run the other way; tested in mouse RAW 264.7 cells; note: nearly all actives have a fitted effect of over 55% in size
Hits are given with their value; - = inactive; ? = inconclusive; . = not tested or not shown; [ ] = remark or other dose. Unless noted, calls come from the whole dose curve; as a rule, active = well fitted curve in the direction sought with a large enough effect; inconclusive = small, poorly fitted or top-dose-only effect, or another doubt; inactive = no such curve, though single readings can be large; an effect the other way counts as inactive or inconclusive.

SMILES	Chronic BCR inh	Mito fusion act	Integrin act MD	VP16 counter	RORg inh	uPA surface inh
COc1cc(OC)cc(C(=O)NNc2nc3cc4c(cc3s2)OCO4)c1	-	-	-	12.6µM	4.47µM	-
O=C(Nc1nc2ccccc2[nH]1)c1cccc(F)c1	?	-	-	7.08µM	5.62µM	-
C[C@H](NC(=O)OC(C)(C)C)c1nnc(SCC(=O)Nc2cccc(Cl)c2)o1	-	-	-	-	-	-
Cc1ccc(CNC(=O)c2cc(-c3ccc(C)cc3)nc3n[nH]c(-c4cccc([N+](=O)[O-])c4)c23)cc1	-	.	.	.	.	.
O=C(/C=C/Nc1ccc(F)cc1F)c1cccs1	?	-	-	2.51µM	1.58µM	-
COc1ccc(-c2ccc3c(c2)S(=O)(=O)c2cccc(C(=O)N4CCN(c5ccccn5)CC4)c2C3=O)cc1OC	.	.	-	.	.	.
Cc1cccc(Cc2cnc(NC(=O)C3=NCCN3)s2)c1	-	-	-	7.94µM	3.55µM	-
COc1ccc(N2CCN(S(=O)(=O)c3ccc(Br)s3)CC2)cc1	-	4.5µM	-	-	-	-
O=C(Cn1ncc(Cl)c(Cl)c1=O)NC1CCCCC1	?	-	-	.	.	10µM
CC(C)(C)CC(=O)NC(=S)NCc1ccccc1	-	-	?	8.9µM	1.1µM	-
COc1ccc(C[C@](C)(N)C(=O)O)cc1OC	23.1µM	-	.	.	.	-
Cc1ccc(NC(=O)C2CCCN(S(=O)(=O)c3cccc4cccnc34)C2)c(Br)c1 (stereo not given)	-	.	.	.	.	.
CCOC(=O)c1nn(-c2ccc(C)cc2)c(=O)cc1OCC(=O)Nc1ccc(OC)cc1	-	-	-	.	.	-
C/C(=N\NC(=S)Nc1cccc(C)c1)c1cc2ccccc2o1	-	-	-	?	2.5µM	-
Nc1c(C(=O)c2ccccc2)sc2snc(SCC(=O)c3ccccc3)c12	-	-	-	13µM	11µM	-
Cc1cc(C)cc(NC(=S)Nc2cccc3ccccc23)c1	-	-	?	-	-	-
CCC(=O)NC1=C(Nc2ccc(N)cc2)C(=O)c2ccccc2C1=O	-	-	-	?	12.6µM	-
Cc1cc2n(n1)SC(Nc1ccccc1)N2 (stereo not given)	?	-	-	4.5µM	3.2µM	-
Cc1ccc(NC(=O)NCCCN2CCCC2=O)cc1C	-	-	-	-	-	-
COc1cccc(N2[C@@H](CC(=O)O)c3cc(C(F)(F)F)ccc3S2(=O)=O)c1	.	.	-	.	.	-
CCCCn1nc(NS(=O)(=O)c2cccc3nonc23)c2cc3cccc(C)c3nc21	-	11µM	-	-	?	-
O=C(CCSCc1cccc(Cl)c1)N1CCN(c2ccc(Cl)cc2)CC1	-	.	.	.	.	.
CC(C)=N/N=C1/NC(=O)C(CC(=O)Nc2cc(Cl)ccc2C)S1 (stereo not given)	-	-	-	?	11µM	-
O=C(COc1ccccc1)Nc1nnc(-c2ccc(Cl)s2)o1	-	-	-	20µM	12.6µM	-
CC(Sc1nnc(C(F)(F)F)n1C)C(=O)Nc1ccc(S(N)(=O)=O)cc1 (stereo not given)	?	-	-	-	-	-
SMILES	Chronic BCR inh	Mito fusion act	Integrin act MD	VP16 counter	RORg inh	uPA surface inh
CC(C)NC(=S)N/N=C/c1ccc2c(c1)OCCO2	-	-	-	?	2.2µM	-
O=C(NC(=S)NCc1cccnc1)c1ccccc1	?	-	-	-	-	-
COc1ccc(-n2c(CNC(=O)COc3ccc(Cl)cc3Cl)n[nH]c2=S)cc1	?	-	-	-	10µM	?
CCOc1ccccc1-c1c2cc(O)c(=O)cc-2oc2cc(O)c(O)cc12	?	-	-	17.8µM	?	-
COc1ccccc1NC(=O)c1ccc(CS(=O)(=O)c2ccc(C)cc2)cc1	?	-	-	-	-	-
O=C(CSc1nc(=O)[nH]c2c1CCCC2)Nc1ccc(Cl)c(Cl)c1	-	.	.	.	.	.
CCCCC[C@H](O)/C=C/C=C\C=C\C=C\[C@@H](O)[C@@H](O)CCCC(=O)O	.	.	.	-	-	.
COc1ccc(OC(C)C(=O)Nc2ccc([N+](=O)[O-])cc2)cc1 (stereo not given)	-	-	-	-	?	-
Cc1cc(C(=O)COC(=O)c2ccc[nH]c2=O)c(C)n1C1CC1	-	-	-	-	-	-
Nc1ccc2nc(SCc3cccc(F)c3)sc2c1	?	-	-	-	-	-
O=C(Nc1ccc(Cl)cc1Cl)c1ccc2c(c1)OCCO2	?	-	-	.	.	4.47µM
COc1ccc(-c2cc(C(=O)N(C)CCc3ccc(OC)c(OC)c3)c3ccccc3n2)cc1	-	-	-	-	5µM	-
COc1ccc(CNC(=O)CCC2N=C3c4ccccc4N=C(SCc4ccc(F)cc4)N3C2=O)cc1 (stereo not given)	-	.	.	.	.	.
COc1ccc(/C=N/NC(=S)Nc2ccccc2)cc1COc1ccc(Br)cc1	-	-	-	2.24µM	0.316µM	-
COc1ccc(CNC(=S)Nc2ccc(Br)cc2)cc1	?	-	-	11µM	10µM	-
CCCn1nnnc1NC(=O)c1ccc(C)cc1Cl	-	-	-	6.3µM	3.5µM	-
COc1ccc(N2C(=S)NC(C)(C)CC2(C)c2ccc(OC(C)=O)cc2OC(C)=O)cc1 (stereo not given)	?	-	?	?	10µM	-
Cc1ccsc1C=Nc1ccc(O)cc1	?	-	-	?	10µM	-
CC(C)(C)S(=O)(=O)N1C[C@@H]2CC/C=C\C/C(c3ccccc3)=C\2[C@H]1CCO	.	.	-	.	.	-
Cn1cc(CNCCCn2ncc3ccccc32)c(-c2ccccc2F)n1	-	-	-	-	-	-
COC(=O)c1ccc(C(=O)OC)c(-n2c(=O)c3ccccc3c3ccccc3c2=O)c1	?	-	-	?	10µM	-
COc1ccc(/C=N\NC(=O)c2ccccc2F)cc1COc1ccc(F)cc1	-	-	-	-	-	-
NC(=O)CSc1nnc(-c2ccco2)n1-c1ccc(F)cc1	.	.	-	.	.	.
NC(=O)c1ccsc1NC(=O)COC(=O)CNC(=O)c1ccc(Cl)cc1	-	.	-	.	.	-
